Bioassay records: PubChem, National Center for Advancing Translational Sciences (NCATS)
Sampled rows, rich in hits. Any-hit rate of the full collection: about 6.9%.
Vif-APOBEC3F blk = qHTS for Inhibitors of Vif-A3F Interactions: qHTS | Potency, µM (titrated, usually from 46.1 µM) | HeLa A3F-eYFP + Vif (tagged APOBEC3F with the HIV-1 protein that degrades it), YFP fluorescence increase | 390,000 compounds, 0.2% hits | AID 602313, 2012; further: nearly all actives have a fitted effect of over 65% in size
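Fluorescence increase (Ex 488/Em 500-530) after overnight compound treatment at 37 deg C flags inhibition of Vif-driven A3F-eYFP loss in stable HeLa A3F-eYFP/Vif cells seeded overnight beforehand.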
Vif-A3G inh = qHTS for Inhibitors of Vif-A3G Interactions: qHTS; DNA dC->dU-editing enzyme APOBEC-3G (Homo sapiens), Q9HC16; HeLa A3G-eYFP + Vif (tagged APOBEC3G with the HIV-1 protein that degrades it), YFP fluorescence, overnight; Potency, µM (top dose mostly 46.1 µM), most hits filed as inhibitors; 410,000 compounds, 0.076% hits; AID 602310, 2012; further: nearly all actives have a fitted effect of over 60% in size
Target sequence (Q9HC16 whole entry, looked up): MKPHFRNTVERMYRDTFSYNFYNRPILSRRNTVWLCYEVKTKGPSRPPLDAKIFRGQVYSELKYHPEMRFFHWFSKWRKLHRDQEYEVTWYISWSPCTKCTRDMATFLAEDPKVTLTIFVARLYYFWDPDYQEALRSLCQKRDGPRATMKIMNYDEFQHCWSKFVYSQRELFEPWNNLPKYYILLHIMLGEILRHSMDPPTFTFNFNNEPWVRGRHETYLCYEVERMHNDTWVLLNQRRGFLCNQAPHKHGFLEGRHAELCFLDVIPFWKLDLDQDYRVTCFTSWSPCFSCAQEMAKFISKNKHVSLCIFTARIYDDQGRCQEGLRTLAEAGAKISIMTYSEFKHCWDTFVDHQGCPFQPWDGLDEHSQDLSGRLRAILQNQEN
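Read-out is eYFP fluorescence (Ex 488/Em 500-530) from Vif-expressing HeLa A3G-eYFP cells; more signal means A3G escaped Vif-mediated degradation. Cells plated overnight, compound pinned in, incubated overnight at 37 deg C.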
Giardia kill = Small Molecules that selectively kill Giardia lamblia: qHTS; Giardia lamblia trophozoite viability; activity change, % at 7.66 µM, hits read low; 340,000 compounds, 0.15% hits; in the data active means activity change below about -80%; inconclusive means between about -30% and that limit;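 further: parasites exposed to compound for two days anaerobically before the ATP read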
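Killing of trophozoites was scored by loss of ATP luminescence after a 48 hrs anaerobic exposure to compounds at 37 deg C, using 100 cells per well.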
MCF10A rerep = A quantitative high throughput screen for small molecules that induce DNA re-replication in MCF 10a normal breast cells. MCF 10A DNA re-replication, Hoechst nuclear intensity, 48 h. Potency, µM (series often up to 46.1 µM), hits mostly activators. 350,000 compounds, 2.9% hits. AID 624296, 2012; further: nearly all actives have a fitted effect of over 50% in size
IL1B secr inh = qHTS for Inhibitors of Inflammasome Signaling: IL-1-beta AlphaLISA Primary Screen; THP-1 LPS/ATP IL-1B secretion, AlphaLISA, 16 h; active compounds read low; activity change, % at 57.5 µM; 360,000 compounds, 4.7% hits; in the data active means activity change below about -50%; inconclusive means mostly about -30% to -49%
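THP-1 cells pretreated 1 hr with compounds (up to 57.5 uM final), then stimulated with LPS (250 ng/mL final) plus ATP (1.25 mM final); secreted IL-1B measured by AlphaLISA after 16 hr, decreased signal indicating inhibition.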
SW480 rereplic = A quantitative high throughput screen for small molecules that induce DNA re-replication in SW480 colon adenocarcinoma cells. SW480 DNA re-replication, Hoechst DNA content imaging, 48 h. Potency, µM (top dose mostly 46.1 µM), usual class: activators. 340,000 compounds, 1.8% hits; further: nearly all actives have a fitted effect of over 55% in size
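Image-based DNA-content assay: after two days of treatment, nuclei were labelled with the DNA dye Hoechst and imaged, and hits were compounds raising the count of nuclei showing high fluorescence intensity.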
Hits are given with their value; n = inactive; u = inconclusive; x = no result given; [ ] = dose if it differs, or a comment. Unless noted, the call rests on the fitted dose curve; in most records, active means well fitted curve in the direction sought with a large enough effect; inconclusive means small, poorly fitted or top-dose-only effect, or another doubt; inactive means no such curve, though single readings can be large; an effect the other way counts as inactive or inconclusive.

SMILES | Vif-APOBEC3F blk | Vif-A3G inh | Giardia kill | MCF10A rerep | IL1B secr inh | SW480 rereplic
O=[N+]([O-])c1ccc(/C=N/Nc2nc(N3CCCCC3)nc(N3CCCCC3)n2)o1 | n | n | -84 | n | n | n
CC(C)N(C(=O)Cn1cc(S(=O)(=O)Cc2ccc(Br)cc2)c2ccccc21)C(C)C | n | n | x | x | x | x
COc1coc(C(O)CN)cc1=O (configuration not stated) | n | n | n | n | n | n
COc1ccc(C)cc1NC(=O)C(C)N(c1ccc(C)cc1)S(C)(=O)=O (configuration not stated) | n | n | n | n | n | n
Cc1ccc(S(=O)(=O)c2c(N)n(CCCN(C)C)c3nc4ccccc4nc23)cc1 | n | n | n | 21µM | n | 23µM
Cc1ccc2[nH]c(=O)c(CN(CCCN3CCOCC3)Cc3nnnn3C3CCCC3)cc2c1 | n | n | n | n | n | n
CC(C)C[C@H]1CN=C(Nc2ccccc2)N1CCc1cccc(F)c1 | n | n | n | n | -52 | u
Cc1ccc(C)c(Nc2nc3ccccc3[nH]2)c1 | n | n | n | n | -94 | n
CCC(Cn1nnc2ccccc2c1=O)NC(=O)Nc1cc(OC)cc(OC)c1 (configuration not stated) | n | n | x | x | x | x
COc1cccc(C2=NOC(C(=O)NCc3ccco3)C2)c1 (configuration not stated) | n | u | n | 4.1µM | n | u
O=C(O)c1cc2cccc([N+](=O)[O-])c2[nH]1 | x | n | x | x | x | x
CCc1ccc2occ(CC(=O)Nc3sc4c(c3C(=O)NCCOC)CCCC4)c2c1 | n | n | x | x | x | x
COc1ccc(NCC(=O)N/N=C(\C)c2cc3ccccc3o2)cc1 | n | n | n | n | -54.8 | n
Cn1c(=O)n(C)c2cc(NC(=O)CCl)ccc21 | n | u | n | 18.4µM | -91.0 | u
Cc1ccc(S(=O)(=O)NCC(=O)N(CC(=O)NC2CCCC2)CC2CCCO2)cc1 (configuration not stated) | n | n | n | n | n | n
CCOC(=O)c1cccc(NC(=O)C2Cc3ccccc3N2C(=O)c2ccccc2)c1 (configuration not stated) | n | n | x | x | x | x
COC(=O)CN1C(C)=Nc2ccc(C)cc2C1c1ccccc1 (configuration not stated) | n | n | n | n | -53 | n
COc1cccc(N(C(=O)Cn2nnc(-c3ccc(Cl)cc3)n2)C(C(=O)NCC2CCCO2)c2ccc(C)cc2)c1 (configuration not stated) | n | n | n | n | n | n
Cc1ccc(C(C(=O)NCc2ccco2)N(C(=O)CNC(=O)c2cccs2)c2c(C)cccc2C)cc1 (configuration not stated) | n | n | u | 18µM | n | u
CCOC(=O)c1sc(Nc2nc3c(F)cccc3s2)cc1C | n | n | n | 20.6µM | n | u
Cc1c(CN2CCCC(C(=O)Nc3cccc(-n4cccn4)c3)C2)cnn1C (configuration not stated) | n | n | n | u | n | u
CCOC(=O)C1=C(C)N=C2c3ccccc3C(=O)C2C1c1ccc(Cl)cc1 (configuration not stated) | n | n | n | n | -51.9 | n
CC[C@@]1(c2cccc(C)c2)C(=O)N(C(=O)OC)N1C(=O)OC | n | n | n | u | -88.3 | n
CC/C(=N/NC(=O)c1ccccc1O)c1c(C)[nH]n(-c2ccccc2)c1=O | n | n | n | u | n | 23.1µM
COc1ccc(-c2ccc(-c3noc(-c4ccccc4C)n3)c(OC)n2)cc1 | n | n | n | 15µM | n | n
SMILES | Vif-APOBEC3F blk | Vif-A3G inh | Giardia kill | MCF10A rerep | IL1B secr inh | SW480 rereplic
COc1ccc(OC)c(NC(=O)c2cn(CC(C)C)c(=O)c3cc(OC)c(OC)cc23)c1 | n | n | x | x | x | x
CCOC(=O)C#CC(CCc1ccccc1)OS(N)(=O)=O (configuration not stated) | n | n | n | 5.17µM | -69.9 | n
Cc1ccc(OCC(=O)Nc2cc(-c3cccc(C)c3)nn2-c2ccccc2)cc1 | n | n | x | x | x | x
CC(=O)Oc1ccc(C(c2ccc(OC(C)=O)cc2)c2ccccn2)cc1 | n | n | n | u | -76.7 | n
COCCCNC(=O)c1oc2c(c1C)-c1nn(Cc3cccc(Cl)c3)cc1CC2 | n | n | x | x | x | x
O=C(Nc1ccc(-n2cnnn2)cc1)C1CCCN1C(=O)Nc1ccc(Br)cc1 (configuration not stated) | n | n | n | n | -58 | u
CN1/C(=C\C=C(/C#N)C(=O)Nc2ccccc2F)C(C)(C)c2ccccc21 | u | n | n | u | n | n
C/C(=N/Nc1ccc(C(=O)O)cc1)c1ccc2c(c1)Nc1ccccc1S2 | n | n | n | 16.4µM | n | 18.4µM
COc1ccccc1/C=C/CN1CCC(Oc2ccc(C(=O)N3CCCCC3)cc2)CC1 | n | n | n | n | -57 | u
COc1ccc(-c2nnc(SCc3ccccc3F)o2)cc1 | n | n | n | n | n | n
CC(C)(C)c1cc(C(=O)NNc2cc(C(F)(F)F)ccc2Cl)n(Cc2ccccc2)n1 | u | n | n | 21µM | -80 | n
CN1CCN(C2=Nc3cc(F)ccc3Cc3ccccc32)CC1 | x | x | x | n | x | n
Cc1cn2c(=O)cc(COC(=O)COc3ccccc3C)nc2s1 | n | n | x | x | x | x
COc1ccc(C2CC(c3ccccc3)=NN2C(=O)CSc2ncccn2)cc1 (configuration not stated) | n | n | n | u | u | n
Cc1cc(C)cc(Nc2cnn(C34CC5CC(CC(CC(=O)O)(C5)C3)C4)c(=O)c2Cl)c1 | n | n | n | 23µM | u | u
O=c1[nH]c(-c2ccccn2)cc2ccccc12 | n | n | n | n | -56 | u
CN1C(=O)C(Cl)(Cl)C(=O)c2ccccc21 | n | n | n | u | -91 | u
N#C/C(=C(/O)CN1CCCCC1)c1nc(-c2ccc(Cl)cc2)cs1 | n | n | n | n | n | n
Cc1ccc(S(=O)(=O)CC(CN2CCOCC2)N2CCOCC2)cc1 (configuration not stated) | n | n | n | n | -62 | n
Cc1ccc(-c2nc(SCCOc3ccccc3C)n3[nH]c(=O)cc3n2)cc1 | u | n | x | x | x | x
